Reference: PubChem BioAssay (NCATS)
Records with an inconclusive call do not appear. Calls of active or inactive are those of the source. Calls come from the whole dose curve; as a rule, active = well fitted inhibition curve with a large enough effect; inconclusive = small, poorly fitted or top-dose-only effect; inactive = flat fitted curve, though single readings scatter.

test system: CP269; assay: qHTS profiling for inhibitors of Plasmodium falciparum proliferation (AID 504749); note: nearly all actives have a fitted effect of over 60% in size;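 for activity, negative = inhibition: 0% = DMSO vehicle and full inhibition = artemisinin control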; conditions: P. falciparum in erythrocytes, SYBR Green DNA, 72 h; series mostly up to 28.7 µM; activity, negative = inhibition: at the top concentration
Method in brief: (§1)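 Quantitative HTS: compounds pinned into medium, infected erythrocytes added (0.3% parasitemia, 2.5% hematocrit), 72 h culture at 37 C under 5% CO2. Saponin/Triton lysis with SYBR Green I, overnight RT, then fluorescence read.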
Potency is the fitted concentration of half-maximal effect.

Compound	activity, negative = inhibition	Potency
CO/N=C(/C(=O)N[C@@H]1C(=O)N2C(C(=O)O)=CCS[C@H]12)c1csc(N)n1	-0.856% (inactive)	
Cc1cc(CC(C)CC(C)(C)C)n(O)c(=O)c1 (stereo not drawn)		3.38 µM (active)
CC1CCC(C(C)C)C(OC(=O)c2ccccc2O)C1 (stereo not drawn)	-3.61% (inactive)	
CC(C)(CO)C(O)C(=O)NCCCC(=O)O (stereo not drawn)		16.9 µM (active)
CO[C@@H]1[C@@H](OC2OC(C)C(OC3CC(C)(O)C(OC(=O)CC(C)C)C(C)O3)C(N(C)C)C2O)[C@@H](CC=O)C[C@@H](C)C(=O)/C=C\C2O[C@H]2C[C@@H](C)OC(=O)C[C@H]1OC(C)=O (stereo partly drawn)		4.78 µM (active)
CCC(=O)O[C@@H](OP(=O)(CCCCc1ccccc1)CC(=O)N1C[C@H](C2CCCCC2)C[C@H]1C(=O)O)C(C)C (stereo partly drawn)	2.89% (inactive)	
CC(=O)O[C@@]12CO[C@@H]1C[C@H](O)[C@@]1(C)C(=O)[C@H](O)C3=C(C)[C@@H](OC(=O)C(O)[C@@H](NC(=O)OC(C)(C)C)c4ccccc4)C[C@@](O)([C@@H](OC(=O)c4ccccc4)[C@H]21)C3(C)C (stereo partly drawn)		0.0426 µM (active)
CC1(C)S[C@@H]2[C@H](NC(=O)COc3ccccc3)C(=O)N2[C@H]1C(=O)O	4.34% (inactive)	
CCN1/C(=C/C=C/C=C/c2sc3ccccc3[n+]2CC)Sc2ccccc21		15.1 µM (active)
Nc1nc(Cl)nc2c1ncn2C1CC(O)C(CO)O1 (stereo not drawn)	-0.882% (inactive)	

test system: CP286; assay: as above; conditions: P. falciparum in erythrocytes, SYBR Green DNA, 72 h; series mostly up to 28.7 µM; activity, negative = inhibition: at the top concentration
Method in brief: as §1

Compound	activity, negative = inhibition	Potency
CO/N=C(/C(=O)N[C@@H]1C(=O)N2C(C(=O)O)=CCS[C@H]12)c1csc(N)n1	-0.934% (inactive)	
Cc1cc(CC(C)CC(C)(C)C)n(O)c(=O)c1 (stereo not drawn)		2.82 µM (active)
CC1CCC(C(C)C)C(OC(=O)c2ccccc2O)C1 (stereo not drawn)	-0.3% (inactive)	
CC(C)(CO)C(O)C(=O)NCCCC(=O)O (stereo not drawn)		10 µM (active)
CO[C@@H]1[C@@H](OC2OC(C)C(OC3CC(C)(O)C(OC(=O)CC(C)C)C(C)O3)C(N(C)C)C2O)[C@@H](CC=O)C[C@@H](C)C(=O)/C=C\C2O[C@H]2C[C@@H](C)OC(=O)C[C@H]1OC(C)=O (stereo partly drawn)		4.47 µM (active)
CCC(=O)O[C@@H](OP(=O)(CCCCc1ccccc1)CC(=O)N1C[C@H](C2CCCCC2)C[C@H]1C(=O)O)C(C)C (stereo partly drawn)	-0.262% (inactive)	
CC(=O)O[C@@]12CO[C@@H]1C[C@H](O)[C@@]1(C)C(=O)[C@H](O)C3=C(C)[C@@H](OC(=O)C(O)[C@@H](NC(=O)OC(C)(C)C)c4ccccc4)C[C@@](O)([C@@H](OC(=O)c4ccccc4)[C@H]21)C3(C)C (stereo partly drawn)		0.0178 µM (active)
CC1(C)S[C@@H]2[C@H](NC(=O)COc3ccccc3)C(=O)N2[C@H]1C(=O)O	0.938% (inactive)	
CCN1/C(=C/C=C/C=C/c2sc3ccccc3[n+]2CC)Sc2ccccc21		0.708 µM (active)
O=NCc1ccc([N+](=O)[O-])o1	-8.42% (inactive)	

test system: CP291; assay: as above; conditions: P. falciparum in erythrocytes, SYBR Green DNA, 72 h; series mostly up to 28.7 µM; activity, negative = inhibition: at the top concentration
Method in brief: as §1

Compound	activity, negative = inhibition	Potency
CO/N=C(/C(=O)N[C@@H]1C(=O)N2C(C(=O)O)=CCS[C@H]12)c1csc(N)n1	-4.07% (inactive)	
Cc1cc(CC(C)CC(C)(C)C)n(O)c(=O)c1 (stereo not drawn)		1.9 µM (active)
CC1CCC(C(C)C)C(OC(=O)c2ccccc2O)C1 (stereo not drawn)	-1.63% (inactive)	
CO[C@@H]1[C@@H](OC2OC(C)C(OC3CC(C)(O)C(OC(=O)CC(C)C)C(C)O3)C(N(C)C)C2O)[C@@H](CC=O)C[C@@H](C)C(=O)/C=C\C2O[C@H]2C[C@@H](C)OC(=O)C[C@H]1OC(C)=O (stereo partly drawn)		6.75 µM (active)
CCC(=O)O[C@@H](OP(=O)(CCCCc1ccccc1)CC(=O)N1C[C@H](C2CCCCC2)C[C@H]1C(=O)O)C(C)C (stereo partly drawn)	4.62% (inactive)	
CC(=O)O[C@@]12CO[C@@H]1C[C@H](O)[C@@]1(C)C(=O)[C@H](O)C3=C(C)[C@@H](OC(=O)C(O)[C@@H](NC(=O)OC(C)(C)C)c4ccccc4)C[C@@](O)([C@@H](OC(=O)c4ccccc4)[C@H]21)C3(C)C (stereo partly drawn)		0.0379 µM (active)
CC1(C)S[C@@H]2[C@H](NC(=O)COc3ccccc3)C(=O)N2[C@H]1C(=O)O	-2.52% (inactive)	
CCN1/C(=C/C=C/C=C/c2sc3ccccc3[n+]2CC)Sc2ccccc21		13.5 µM (active)
Nc1nc(Cl)nc2c1ncn2C1CC(O)C(CO)O1 (stereo not drawn)	-9.34% (inactive)	
O=NCc1ccc([N+](=O)[O-])o1	-11.7% (inactive)	

test system: CP297; assay: as above; conditions: P. falciparum in erythrocytes, SYBR Green DNA, 72 h; series mostly up to 28.7 µM; activity, negative = inhibition: at the top concentration
Method in brief: as §1

Compound	activity, negative = inhibition	Potency
CO/N=C(/C(=O)N[C@@H]1C(=O)N2C(C(=O)O)=CCS[C@H]12)c1csc(N)n1	4.39% (inactive)	
Cc1cc(CC(C)CC(C)(C)C)n(O)c(=O)c1 (stereo not drawn)		1.69 µM (active)
CC1CCC(C(C)C)C(OC(=O)c2ccccc2O)C1 (stereo not drawn)	-1.25% (inactive)	
CCC(=O)O[C@@H](OP(=O)(CCCCc1ccccc1)CC(=O)N1C[C@H](C2CCCCC2)C[C@H]1C(=O)O)C(C)C (stereo partly drawn)	-2.79% (inactive)	
CC(=O)O[C@@]12CO[C@@H]1C[C@H](O)[C@@]1(C)C(=O)[C@H](O)C3=C(C)[C@@H](OC(=O)C(O)[C@@H](NC(=O)OC(C)(C)C)c4ccccc4)C[C@@](O)([C@@H](OC(=O)c4ccccc4)[C@H]21)C3(C)C (stereo partly drawn)		0.0953 µM (active)
CC1(C)S[C@@H]2[C@H](NC(=O)COc3ccccc3)C(=O)N2[C@H]1C(=O)O	1.31% (inactive)	
CCN1/C(=C/C=C/C=C/c2sc3ccccc3[n+]2CC)Sc2ccccc21		12 µM (active)
Nc1nc(Cl)nc2c1ncn2C1CC(O)C(CO)O1 (stereo not drawn)	-18.4% (inactive)	
